“And” between values parts separate entries of the source, which are not always exact repeats. Equal entries are not always repeated. Results filed as inconclusive are left out. A call without a number means that no potency is given here. A structure can be active in one record and inactive in another. The source made the active and inactive calls. Unless noted, calls follow the shape of the dose curve; as a rule, active = well fitted curve in the direction sought with a large enough effect in the repeat runs; inconclusive = weak or mixed curves; inactive = no such curve, though single readings can be large; an effect the other way counts as inactive or inconclusive.
Tests used:
[1] = qHTS assay for small molecules that induce genotoxicity in human embryonic kidney cells expressing luciferase-tagged ATAD5 (AID 651632); also: nearly all actives have a fitted effect of over 15% in size; also: potency is read from the fitted curve at half-maximal effect
Procedure, shortened: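 Luminescence read-out: after 16 hr compound exposure at 37C, ATAD5-luciferase HEK293T cells received Amplite, 30 min RT, then CCD imaging. A rise in signal marks genotoxic stress.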

[2] = qHTS assay for small molecule agonists of the p53 signaling pathway - cell viability (AID 651633; calls by dose curve; also: nearly all actives have a fitted effect of over 30% in size; also: potency is read from the fitted curve at half-maximal effect)
Procedure, shortened: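 p53RE-bla cells, seeded at 4,000 per well and rested 5 h at 37 C/5% CO2, received compounds in DMSO for 16 h at 37 C. CellTiter-Glo was then added, and luminescence was read after 30 min at room temperature to gauge cytotoxicity.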

[3] = qHTS assay for small molecules that induce genotoxicity in human embryonic kidney cells expressing luciferase-tagged ATAD5 - cell viability (AID 651634; calls by dose curve; also: nearly all actives have a fitted effect of over 25% in size; also: potency is read from the fitted curve at half-maximal effect)
Procedure, shortened: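 HEK293T ATAD5-luc cells, 2,000/well; compound 15.5 hr, 37C/5% CO2; CellTiter-Fluor 30 min, 37C; fluorescence read.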

[4] = qHTS assay for small molecule disruptors of the mitochondrial membrane potential - cell viability (AID 720634; calls by dose curve; also: nearly all actives have a fitted effect of over 20% in size; also: potency is read from the fitted curve at half-maximal effect)
Procedure, shortened: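 Luminescence from CellTiter-Glo (ATP content) gave viability in HepG2 cells, read in the same wells as the MMP dye assay after 1 hr compound exposure at 37 C.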

[5] = qHTS assay for small molecule disruptors of the mitochondrial membrane potential (AID 720635); also: potency is read from the fitted curve at half-maximal effect
Procedure, shortened: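 HepG2 cells (2,000/well) attached overnight at 37C, then took compound for 1 hr at 37C, 5% CO2. Mito-MPS dye was added for 30 min; fluorescence was read at 490/535 nm (monomers) and 540/590 nm (aggregates).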

[6] = qHTS assay to test for compound auto fluorescence at 590 nm (red) in HepG2 cells (AID 720674)
Procedure, shortened: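 Intrinsic compound fluorescence in the red window (Ex/Em 540/590 nm) is measured in attached HepG2 cells exposed for 1 hr, DMSO vehicle as baseline, benchmarked to Rose Bengal sodium.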

[7] = qHTS assay to test for compound auto fluorescence at 535 nm (green) in HepG2 cells (AID 720675)
[8] = qHTS assay to test for compound auto fluorescence at 460 nm (blue) in HEK293 cells (AID 720678)
Procedure, shortened: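 Blue read-out at excitation 405 nm and emission 460 nm follows overnight compound exposure of HEK293 cells at 37C in 5% CO2. Activity is given as auto fluorescence equivalency to triamterene.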

[9] = qHTS assay to test for compound auto fluorescence at 590 nm (red) in HEK293 cells (AID 720679)
Procedure, shortened: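 Red channel, Ex/Em 540/590nm; signal expressed as equivalency to Rose Bengal sodium. HEK293, 2,000 cells/well, 10% dialyzed FBS; 23 nL compound pinned after 4-5 hr attachment; overnight 37C/5% CO2 before reading.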

[10] = qHTS assay to test for compound auto fluorescence at 535 nm (green) in HEK293 cells (AID 720680)
[11] = qHTS assay to test for compound auto fluorescence at 460 nm (blue) in HEK293 cell free culture (AID 720681)
Procedure, shortened: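 Test compounds were pinned into cell-free culture medium (DMEM with 10% FBS) and fluorescence was read directly at Ex/Em 405/460 nm. Signals were expressed as fluorescence equivalents of triamterene, with DMSO vehicle as control.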

[12] = qHTS assay to test for compound auto fluorescence at 535 nm (green) in HEK293 cell free culture (AID 720682)
Procedure, shortened: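 Fluorescein serves as the green reference fluorophore; each compound's intrinsic emission at 535 nm (excitation 485 nm) is reported as an equivalent amount of that dye, measured in serum-containing DMEM without cells.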

[13] = qHTS assay to test for compound auto fluorescence at 590 nm (red) in HEK293 cell free culture (AID 720683)
Procedure, shortened: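 Tox21 10K library compounds were pinned into cell-free DMEM with 10% FBS and fluorescence was read at excitation 540 nm. Activity is expressed as Rose Bengal sodium equivalency.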

[14] = qHTS assay to test for compound auto fluorescence at 590 nm (red) in HepG2 cell free culture (AID 720684)
Procedure, shortened: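 Ex 540 / Em 590 nm read of compound in cell-free MEM (10% FBS). Rose Bengal sodium reference.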

[15] = qHTS assay to test for compound auto fluorescence at 460 nm (blue) in HepG2 cell free culture (AID 720685)
Procedure, shortened: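 Cell-free plates of MEM plus 10% FBS received 23 nL compound or DMSO vehicle; blue-channel (405/460 nm) intensity scored against triamterene as reference fluorophore.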

[16] = qHTS assay to test for compound auto fluorescence at 535 nm (green) in HepG2 cell free culture (AID 720686)
[17] = qHTS assay to test for compound auto fluorescence at 460 nm (blue) in HepG2 cells (AID 720687)
Procedure, shortened: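 Cells (2,000/well in MEM with 10% FBS) attached overnight at 37 C, then were exposed to compound or DMSO for 1 hr at 37 C, 5% CO2. Fluorescence read at Ex/Em 405/460 nm, expressed as triamterene-equivalent signal.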

[18] = target: Glucocorticoid receptor (Homo sapiens) (UniProt P04150); test: qHTS assay to identify small molecule agonists of the glucocorticoid receptor (GR) signaling pathway (AID 720691; active = well fitted activation curve with a large enough effect in the signal ratio in the repeat runs, not every such curve was filed as active; the % refers to the signal ratio)
Procedure, shortened: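 HeLa GR-bla reporter line; cells pre-incubated 4 h, compound in DMSO 18 h at 37 C; LiveBLAzer B/G FRET substrate 2 h RT; fluorescence intensity read-out.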

[19] = target: Glucocorticoid receptor (Homo sapiens) (UniProt P04150); test: qHTS assay to identify small molecule antagonists of the glucocorticoid receptor (GR) signaling pathway (AID 720692; active = well fitted inhibition curve with a large enough effect in the signal ratio in the repeat runs, not every such curve was filed as active; the % refers to the signal ratio; also: potency is read from the fitted curve at half-maximal effect)
Procedure, shortened: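 Read-out: beta-lactamase FRET substrate fluorescence, 2 h at room temperature, in HeLa cells stably carrying a GRE-driven bla reporter. Compounds were co-incubated with 5 nM dexamethasone agonist (final) for 18 h at 37 C.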

Glucocorticoid receptor (Homo sapiens), sequence (P04150 whole entry, looked up): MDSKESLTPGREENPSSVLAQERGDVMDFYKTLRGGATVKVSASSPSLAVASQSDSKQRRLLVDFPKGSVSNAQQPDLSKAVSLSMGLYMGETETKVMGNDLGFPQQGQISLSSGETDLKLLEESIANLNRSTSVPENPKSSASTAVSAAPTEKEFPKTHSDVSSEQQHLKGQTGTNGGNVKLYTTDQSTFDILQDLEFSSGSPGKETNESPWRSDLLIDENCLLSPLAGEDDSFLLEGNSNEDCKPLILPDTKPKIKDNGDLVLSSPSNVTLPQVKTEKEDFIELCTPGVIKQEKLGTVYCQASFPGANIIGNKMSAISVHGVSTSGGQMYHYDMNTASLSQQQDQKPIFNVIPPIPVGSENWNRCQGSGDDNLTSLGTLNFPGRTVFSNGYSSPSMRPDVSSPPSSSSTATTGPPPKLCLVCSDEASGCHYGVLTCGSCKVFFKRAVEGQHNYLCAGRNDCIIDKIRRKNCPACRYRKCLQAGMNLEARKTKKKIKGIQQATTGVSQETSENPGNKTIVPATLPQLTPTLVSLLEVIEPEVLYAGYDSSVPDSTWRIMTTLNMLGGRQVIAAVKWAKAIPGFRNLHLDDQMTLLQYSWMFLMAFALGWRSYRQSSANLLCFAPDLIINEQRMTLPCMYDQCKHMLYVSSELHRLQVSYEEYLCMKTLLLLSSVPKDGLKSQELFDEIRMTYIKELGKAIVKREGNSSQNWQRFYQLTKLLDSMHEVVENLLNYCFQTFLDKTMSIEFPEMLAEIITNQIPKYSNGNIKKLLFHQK

Nc1ccc(N=Nc2ccccc2)c(N)c1
Potency [1]: 2.12 µM (active) | Potency [2]: inactive | Potency [3]: 67.1 µM (active) | Potency [4]: 47.5 µM (active) | Potency [5]: 4.75 µM (active) | outcome [6]: inactive | outcome [7]: inactive | Potency [8]: inactive | outcome [9]: inactive | outcome [10]: inactive | Potency [11]: inactive | outcome [12]: inactive | outcome [13]: inactive | outcome [14]: inactive | Potency [15]: inactive | outcome [16]: inactive | Potency [17]: inactive | Potency [18]: inactive

O=C(OC(=O)c1ccccc1)c1ccccc1
Potency [1]: inactive | Potency [2]: inactive | Potency [3]: inactive | Potency [4]: inactive | Potency [5]: inactive | outcome [6]: inactive | outcome [7]: inactive | outcome [9]: inactive | outcome [10]: inactive | Potency [11]: inactive | outcome [12]: inactive | outcome [13]: inactive | outcome [14]: inactive | Potency [15]: inactive | outcome [16]: inactive | Potency [17]: inactive | Potency [18]: inactive

Nc1nnc(-c2ccc([N+](=O)[O-])o2)o1
Potency [1]: inactive | Potency [2]: inactive | Potency [3]: inactive | Potency [4]: inactive | Potency [5]: 61.1 µM (active) | outcome [6]: inactive | outcome [7]: inactive | outcome [9]: inactive | outcome [10]: inactive | Potency [11]: inactive | outcome [12]: inactive | outcome [13]: inactive | outcome [14]: inactive | Potency [15]: inactive | outcome [16]: inactive | Potency [17]: inactive | Potency [18]: inactive

CCCCCC[C@@H](O)C/C=C\CCCCCCCC(=O)O
Potency [1]: inactive | Potency [2]: 21.1 µM (active) and inactive | Potency [3]: inactive | Potency [4]: inactive | Potency [5]: inactive | outcome [6]: inactive | outcome [7]: inactive | Potency [8]: inactive | outcome [9]: inactive | outcome [10]: inactive | Potency [11]: inactive | outcome [12]: inactive | outcome [13]: inactive | outcome [14]: inactive | Potency [15]: inactive | outcome [16]: inactive | Potency [17]: inactive | Potency [18]: inactive | Potency [19]: inactive

CN1CCCC(CC2c3ccccc3Sc3ccccc32)C1 (stereo unspecified)
Potency [1]: inactive | Potency [2]: inactive | Potency [3]: inactive | Potency [4]: inactive | fluorescence, relative to Rose Bengal [6]: 0.272% [at 18.6 µM] (inactive) | fluorescence, % of fluorescein control [7]: -0.0795% [at 18.6 µM] (inactive) | fluorescence, % of triamterene [8]: 0.136% [at 18.6 µM] (inactive) | fluorescence, % of fluorescent control [9]: -0.0119% [at 18.6 µM] (inactive) | fluorescence, % of fluorescein [10]: 0.0892% [at 18.6 µM] (inactive) | fluorescence, % of fluorescent control [11]: -0.0216% [at 18.6 µM] (inactive) | activity change [12]: 0.123% [at 18.6 µM] (inactive) | fluorescence, % of fluorescent control [13]: 0.0507% [at 18.6 µM] (inactive) | fluorescence, % of Rose Bengal [14]: -0.0495% [at 18.6 µM] (inactive) | fluorescence, % of fluorescent control [15]: 0.14% [at 18.6 µM] (inactive) | fluorescence, % of fluorescein control [16]: -0.006% [at 18.6 µM] (inactive) | fluorescence, % of fluorescent control [17]: 0.049% [at 18.6 µM] (inactive) | Potency [18]: inactive

Cc1c(C)c2c(c(C)c1OC(=O)CCC(=O)OCCO)CC[C@@](C)(CCC[C@H](C)CCC[C@H](C)CCCC(C)C)O2
Potency [1]: inactive | Potency [2]: 21.1 µM (active) | Potency [3]: 23.7 µM (active) | Potency [4]: inactive | Potency [5]: inactive | outcome [6]: inactive | outcome [7]: inactive | Potency [8]: inactive | outcome [9]: inactive | outcome [10]: inactive | Potency [11]: inactive | outcome [12]: inactive | outcome [13]: inactive | outcome [14]: inactive | Potency [15]: inactive | outcome [16]: inactive | Potency [17]: inactive

CCN(CC)CCNC(=O)COc1ccc(OC)cc1
Potency [1]: inactive | Potency [2]: inactive | Potency [3]: inactive | Potency [4]: inactive | Potency [5]: inactive | outcome [6]: inactive | outcome [7]: inactive | Potency [8]: inactive | outcome [9]: inactive | outcome [10]: inactive | Potency [11]: inactive | outcome [12]: inactive | outcome [13]: inactive | Potency [15]: inactive | outcome [16]: inactive | Potency [17]: inactive | Potency [18]: inactive

CCOc1ccccc1O[C@H](c1ccccc1)[C@H]1CNCCO1
Potency [1]: inactive | Potency [2]: inactive | Potency [3]: inactive | Potency [4]: inactive | outcome [6]: inactive | outcome [7]: inactive | Potency [8]: inactive | outcome [9]: inactive | outcome [10]: inactive | Potency [11]: inactive | outcome [12]: inactive | outcome [13]: inactive | outcome [14]: inactive | Potency [15]: inactive | outcome [16]: inactive | Potency [17]: inactive | Potency [18]: inactive | Potency [19]: inactive

c1ccc(C[n+]2cccc3ccccc32)cc1
Potency [1]: inactive | Potency [2]: inactive | Potency [3]: inactive | Potency [4]: inactive | outcome [6]: inactive | outcome [7]: inactive | Potency [8]: inactive | outcome [9]: inactive | outcome [10]: inactive | Potency [11]: inactive | outcome [12]: inactive | outcome [13]: inactive | outcome [14]: inactive | Potency [15]: inactive | outcome [16]: inactive | Potency [18]: inactive

N#CCc1ccc(Cl)cc1Cl
Potency [1]: inactive | Potency [2]: inactive | Potency [3]: inactive | Potency [4]: inactive | outcome [6]: inactive | outcome [7]: inactive | Potency [8]: inactive | outcome [9]: inactive | outcome [10]: inactive | Potency [11]: inactive | outcome [12]: inactive | outcome [13]: inactive | outcome [14]: inactive | Potency [15]: inactive | outcome [16]: inactive

C[C@]12CC[C@@H]3c4ccc(O)cc4CC[C@H]3[C@@H]1CC[C@@H]2OC(=O)CCC1CCCC1
Potency [1]: inactive | Potency [2]: inactive | Potency [3]: inactive | Potency [4]: inactive and 61.1 µM (active) | Potency [5]: 17.2 µM (active) | outcome [6]: inactive | outcome [7]: inactive | Potency [8]: inactive | outcome [9]: inactive | outcome [10]: inactive | Potency [11]: inactive | outcome [12]: inactive | outcome [13]: inactive | Potency [15]: inactive | outcome [16]: inactive | Potency [17]: inactive | Potency [19]: 10.7 µM (active) and 8.49 µM (active)

CCCCCCCC/C=C\CCCCCCCCO
Potency [1]: inactive | Potency [2]: inactive | Potency [3]: inactive | Potency [4]: inactive | Potency [5]: inactive | outcome [6]: inactive | outcome [7]: inactive | Potency [8]: inactive | outcome [9]: inactive | outcome [10]: inactive | Potency [11]: inactive | outcome [12]: inactive | outcome [13]: inactive | outcome [14]: inactive | Potency [15]: inactive | outcome [16]: inactive | Potency [18]: inactive | Potency [19]: inactive

CC1=C(CC=O)C(C)(C)CCC1
Potency [1]: inactive | Potency [2]: inactive | Potency [3]: inactive | Potency [4]: inactive | outcome [6]: inactive | outcome [7]: inactive | Potency [8]: inactive | outcome [9]: inactive | outcome [10]: inactive | Potency [11]: inactive | outcome [12]: inactive | outcome [13]: inactive | outcome [14]: inactive | Potency [15]: inactive | outcome [16]: inactive

From PubChem BioAssay (Tox21)
